Screening data deposited in PubChem by National Center for Advancing Translational Sciences (NCATS).
The list is not random: actives were taken first. Their share in the collection is about 18%.
TGFb inhibitor: blocks TGF-b signaling | Potency, µM (highest dose often 46.1 µM), usual class: inhibitors | HepG2 CAGA-GFP TGF-b/SMAD3 reporter, GFP fluorescence, 18 h; TGF-beta stimulated, 500 pg/mL final | 1.2% of 410,000 active; also: nearly all actives have a fitted effect of over 65% in size
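First, reporter cells (HEPG2 CAGA-GFP) rested 2 h at 37 degrees C. Next, compounds were pinned in and TGF-beta added to 500 pg/mL final. After 18 h, GFP was imaged per cell and summed per well.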
DT40 TDP1 no CPT: qHTS for Inhibitors of human tyrosyl-DNA phosphodiesterase 1 (TDP1): qHTS in cells in absence of CPT; DT40 Tdp1-/- hTDP1 cells, no CPT, ATP luminescence, 48 h; Potency, µM (highest dose often 46.2 µM), usual class: inhibitors; 15% of 420,000 active; AID 686978, 2013; also: nearly all actives have a fitted effect of over 55% in size
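Seeded 400 DT40-hTDP1 cells/well (vehicle DMSO, no 20 nM CPT); pinned compounds; ≥48 hr at 37 °C; CellTiter-Glo luminescence as viability measure.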
TDP1 block: blocks human tyrosyl-DNA phosphodiesterase 1 | Q9NUW8 | recombinant TDP1, AlphaScreen DNA substrate cleavage | Potency, µM (top dose mostly 130 µM), hits mostly inhibitors | 0.28% of 350,000 active | AID 485290; also: nearly all actives have a fitted effect of over 40% in size
Target sequence (Q9NUW8 whole entry, looked up): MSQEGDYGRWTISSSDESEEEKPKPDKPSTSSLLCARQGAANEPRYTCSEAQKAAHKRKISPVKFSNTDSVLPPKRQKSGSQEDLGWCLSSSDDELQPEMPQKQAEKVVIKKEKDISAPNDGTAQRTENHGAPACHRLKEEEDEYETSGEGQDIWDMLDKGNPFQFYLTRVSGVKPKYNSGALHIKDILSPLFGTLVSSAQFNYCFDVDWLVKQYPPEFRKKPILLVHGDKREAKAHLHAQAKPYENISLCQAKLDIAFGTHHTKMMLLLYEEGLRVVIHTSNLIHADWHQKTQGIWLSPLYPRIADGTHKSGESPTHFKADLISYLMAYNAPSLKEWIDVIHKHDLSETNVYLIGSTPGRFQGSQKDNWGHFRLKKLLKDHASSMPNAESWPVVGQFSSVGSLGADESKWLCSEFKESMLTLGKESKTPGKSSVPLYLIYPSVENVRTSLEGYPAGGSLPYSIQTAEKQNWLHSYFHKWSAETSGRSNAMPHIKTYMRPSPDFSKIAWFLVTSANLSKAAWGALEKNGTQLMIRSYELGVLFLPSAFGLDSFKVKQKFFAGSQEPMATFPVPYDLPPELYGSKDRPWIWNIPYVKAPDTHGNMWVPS
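Steps: enzyme plus compound, 15 min RT; add biotin/phosphotyrosine-FITC oligonucleotide (15 nM final), react 5 min; add donor/acceptor beads (10 ug/ml final), 10 min; read AlphaScreen. Tdp1 at 1 nM final.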
IL-1B inflam inh: inflammasome signaling inhibition, IL-1 beta readout; THP-1 LPS/ATP IL-1B secretion, AlphaLISA, 16 h; stronger effect = lower value; activity change, % at 57.5 µM; 4.7% of 360,000 active; AID 743279; in the data active = activity change below about -50%; inconclusive = mostly about -30% to -49%
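THP-1 cells pretreated 1 hr with compounds (up to 57.5 uM final), then stimulated with LPS (250 ng/mL final) plus ATP (1.25 mM final); secreted IL-1B measured by AlphaLISA after 16 hr, decreased signal indicating inhibition.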
HepG2 tox: counter-screen for TGF-b inhibitors: cytotoxicity in HepG2 cells | HepG2 CAGA-GFP viability, ATP luminescence, 18 h | Potency, µM (titrated, usually from 46.1 µM), actives largely listed as cytotoxic | 0.76% of 410,000 active
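CellTiter-Glo luminescence gave cytotoxicity after 18 hours at 37 degrees C. The cells were HepG2 CAGA-GFP in 1% FBS DMEM, stimulated with 500 pg/mL TGF-beta after compound addition. %Activity was normalised to no-cell wells (complete cell-killing) and DMSO (no toxicity), and curves were fitted and classified.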
DT40 TDP1 CPT: DT40-hTDP1 cell growth loss with CPT | chicken DT40 Tdp1-/-;hTDP1 cells + 20 nM CPT, ATP luminescence, 48 h | Potency, µM (top dose mostly 46.2 µM), hits mostly inhibitors | 12% of 420,000 active | AID 686979; also: nearly all actives have a fitted effect of over 55% in size
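Chicken DT40 Tdp1-/- cells complemented with human TDP1, 400 cells/well, exposed to compounds plus 20 nM camptothecin for at least 48 h at 37 C; viability read as ATP content by CellTiter-Glo luminescence.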
Hits are given with their value; 0 = inactive; ? = inconclusive; - = not tested or not shown; ! = repeats disagree; [ ] = dose if it differs, or a comment. Unless noted, calls follow the shape of the dose curve; as a rule, active = well fitted curve in the direction sought with a large enough effect; inconclusive = small, poorly fitted or top-dose-only effect, or another doubt; inactive = no such curve, though single readings can be large; an effect the other way counts as inactive or inconclusive.

SMILES	TGFb inhibitor	DT40 TDP1 no CPT	TDP1 block	IL-1B inflam inh	HepG2 tox	DT40 TDP1 CPT
CCOC(=O)Cn1c(=O)oc2cc(S(=O)(=O)NCc3ccccn3)ccc21	0	0	0	0	0	0
Cc1nnc(NC(=O)c2cccn(Cc3cccc([N+](=O)[O-])c3)c2=O)s1	0	0	0	-	0	0
CC(C)n1c(/C=C/[C@@H](O)C[C@@H](O)CC(=O)O)c(-c2ccc(F)cc2)c2ccccc21	0	9.2µM	-	0	0	15µM
Cc1cc(-c2nnn(CCCOC(C)(C)C)c2C)ccc1-c1cn(CCCOC(C)(C)C)nn1	0	6.5µM	-	0	0	8.2µM
Cc1[nH]n(-c2ccccc2)c(=O)c1C(c1ccc([N+](=O)[O-])cc1)c1c(C)[nH]n(-c2ccccc2)c1=O	?	?	0	0	0	16µM
Cc1cccc(C(=O)Nc2ccc(C(=O)OCc3cc(=O)n4nc(C5CC5)sc4n3)cc2)c1	0	?	0	-	0	?
CCN1CCN(c2ccc(N)cc2)CC1	0	0	0	0	0	?
Cc1ccc(Nc2nnc(-c3ccc(C)c(S(=O)(=O)NCc4nc5ccccc5[nH]4)c3)c3ccccc23)cc1	?	?	-	-	0	?
COc1ccccc1-n1c(-c2ccccc2Br)nc2ccccc2c1=O	0	18µM	-	0	0	23µM
COc1cccc(CCNCc2cccc(C(F)(F)F)c2)c1	0	?	0	-136	0	0
CC(C)NC(=O)N1CCCC2(CCN(C(=O)Oc3ccccc3)CC2)C1	-	?	-	-	-	0
O=C(CCl)c1ccc(O)c(O)c1	?	11µM	-	-	0	?
Cc1c2ccncc2c(C)c2c1[nH]c1ccccc12	?	1.5µM	50µM	-79	13µM	2.3µM
CCN(CC)P(=S)(c1c(C)nc2ccccn12)c1c(C)nc2ccccn12	0	?	0	0	0	26µM
O=C(c1ccccc1F)c1cn(CC(=O)N2CCCC2)c2ccccc12	0	16µM	0	0	0	?
C=C(C)C1CNC(C(=O)O)C1CC(=O)O (stereo unspecified)	-	0	0	-	-	0
COCCCn1c(N)c(C(=O)Nc2ccccc2)c2nc3ccccc3nc21	?	?	0	-76	0	29µM
ClC1=C(Cl)[C@]2(Cl)[C@@H]3[C@H]4C[C@H]([C@@H]5O[C@H]45)[C@@H]3[C@@]1(Cl)C2(Cl)Cl	-	?	-	-	-	0
COC(=O)C1=C(c2c(C)noc2C)C[C@@H]2CC[C@H]1N2C(=O)N1CCC(O)(c2ccc(Cl)cc2)CC1	0	21µM	0	0	0	?
O=c1[nH]c(=S)[nH]c(O)c1N=Nc1ccc(-c2ccccc2)cc1[N+](=O)[O-]	-	-	0	-	-	-
OC12C3C4CC5C6C4C1C6C(C53)N2CCc1cccc(F)c1 (stereo unspecified)	-	-	0	-	-	-
O=C(/C=C/c1ccccc1)C1C(=O)c2ccccc2C1=O	0	4.6µM	0	0	0	3.7µM
COc1ccccc1N1CCN(Cc2c[nH]c3ccccc23)CC1	0	5.8µM	0	-	0	4.1µM
CN1C(=O)C(O)N=C(c2ccccc2)c2cc(Cl)ccc21 (stereo unspecified)	-	0	0	-	-	0
Cc1ccc(CN(C)C(=O)c2cccc(S(=O)(=O)N3CCN(c4ccccc4)CC3)c2)cc1	?	15µM	-	?	0	?
SMILES	TGFb inhibitor	DT40 TDP1 no CPT	TDP1 block	IL-1B inflam inh	HepG2 tox	DT40 TDP1 CPT
Cc1ccc(-c2nc3ccccc3c(=O)n2-c2ccc(O)cc2)cc1	0	4.1µM	0	0	0	2.6µM
O=S(=O)(Cl)c1ccccc1	-	-	0	-	-	-
CC(C)CCCn1c(O)c(/C=C2/C=CC=N2)c(=O)[nH]c1=O	0	5.2µM	0	0	0	5.8µM
O=C(/C=C/c1ccccc1)NC(=S)N1C[C@H]2C[C@H](C1)c1cccc(=O)n1C2	0	0	-	0	0	0
N#CN=C1SCCN1Cc1ccc(Cl)nc1	-	-	0	-	-	-
CCNC(=O)O/N=C(\C)c1sc(-c2ccccc2)nc1C	0	?	0	0	0	?
c1ccc2c(c1)[nH]c1cnccc12	0	0	0	0	0	0
Cn1cc(C(=O)C(=O)N[C@H]2CN3CCC2CC3)c2ccccc21	-	?	0	-	-	0
Cc1ccc(CN2C3CCCC2CC(NC(=S)NCc2ccccc2)C3)cc1 (stereo unspecified)	0	?	-	-65	0	?
CCN(C[C@H]1N[C@@](C)(C(=O)OC)[C@H]2C(=O)N(Cc3ccccc3)C(=O)[C@@H]12)C(=O)Nc1ccccc1	?	0	0	0	0	0
CC(C)(C)OOC(C)(C)C	-	-	0	-	-	-
COc1cccc(NC(=O)C(Cc2ccccc2)NS(=O)(=O)c2ccc3c(c2)oc(=O)n3C)c1 (stereo unspecified)	?	0	0	-	0	0
CC(C)c1ccc2oc(-c3ccc(NC(=O)c4cc5ccccc5o4)cc3)nc2c1	0	?	0[12.3 µM]	-	0	0
c1ccc(CCN2CCOCC2)cc1	0	0	-	-	0	0
C=CCNC(=O)c1c(N)n(Cc2ccco2)c2nc3ccccc3nc12	0	15µM	0	0	0	7.3µM
Cc1cc(C)c(OCC(=O)N2CCN(c3ncc(C(F)(F)F)cc3Cl)CC2)c(C)c1	?	0	0	0	0	0
COc1ccc(C)cc1NC(=O)c1c(C)nn(Cc2ccccc2)c1Cl	0	?	0	-98	0	0
CN1Cc2c(ccc3c2OCO3)[C@@H]2[C@@H](O)Cc3cc4c(cc3[C@@H]21)OCO4	-	-	0[21 µM]	-	-	-
CC1CCCCN1S(=O)(=O)c1ccc2c(c1)oc(=O)n2CC(=O)Nc1ccc(Cl)cc1 (stereo unspecified)	?	?	0	-	0	?
CCOC(=O)c1c(N)n(CCN2CCCCC2)c2nc3ccccc3nc12	0	0	0	-83	0	0
